Test results published in article PMC11062922 (Nature Chemical Biology, 2023).
Read-outs that look alike come from different tables or passages of the source.

Legend:
AAK1 = tested on: AAK1; design: species or system human, MV4-11 + K-562 + COLO205 + SK-N-BE2 + OVCAR-8; conditions: read-out: apparent Kd, n = 1
BMP2K = tested on: BMP2K; design: species or system human, MV4-11 + K-562 + COLO205 + SK-N-BE2 + OVCAR-8; conditions: read-out: apparent Kd, n = 1
CLK1 = tested on: CLK1; design: species or system human, MV4-11 + K-562 + COLO205 + SK-N-BE2 + OVCAR-8; conditions: read-out: apparent Kd, n = 1
CLK4 = tested on: CLK4; design: species or system human, MV4-11 + K-562 + COLO205 + SK-N-BE2 + OVCAR-8; conditions: read-out: apparent Kd, n = 1
MELK = tested on: MELK; design: species or system human, MV4-11 + K-562 + COLO205 + SK-N-BE2 + OVCAR-8; conditions: read-out: apparent Kd; compound concentrations:100 nM and 1000 nM (sheet 'Samples'); n = 1
MYLK3 = tested on: MYLK3; design: species or system human, MV4-11 + K-562 + COLO205 + SK-N-BE2 + OVCAR-8; conditions: read-out: apparent Kd; compound concentrations:100 nM and 1000 nM (sheet 'Samples'); n = 1
Q6ZSR9 = Q6ZSR9 (human, UniProt Q6ZSR9); design: species or system MV4-11 + K-562 + COLO205 + SK-N-BE2 + OVCAR-8; conditions: read-out: apparent Kd, n = 1
RET = tested on: RET; design: species or system human, MV4-11 + K-562 + COLO205 + SK-N-BE2 + OVCAR-8; conditions: read-out: apparent Kd; compound concentrations:100 nM and 1000 nM (sheet 'Samples'); n = 1
CSNK2A1;CSNK2A3 = tested on: CSNK2A1;CSNK2A3; design: species or system human, MV4-11 + K-562 + COLO205 + SK-N-BE2 + OVCAR-8; conditions: read-out: apparent Kd, n = 1
CSNK2A2 = tested on: CSNK2A2; design: species or system human, MV4-11 + K-562 + COLO205 + SK-N-BE2 + OVCAR-8; conditions: read-out: apparent Kd, n = 1
NUAK1 = tested on: NUAK1; design: species or system human, MV4-11 + K-562 + COLO205 + SK-N-BE2 + OVCAR-8; conditions: read-out: apparent Kd; compound concentrations:100 nM and 1000 nM (sheet 'Samples'); n = 1
PAK4 = tested on: PAK4; design: species or system human, MV4-11 + K-562 + COLO205 + SK-N-BE2 + OVCAR-8; conditions: read-out: apparent Kd; compound concentrations:100 nM and 1000 nM (sheet 'Samples'); n = 1
PRKD2 = tested on: PRKD2; design: species or system human, MV4-11 + K-562 + COLO205 + SK-N-BE2 + OVCAR-8; conditions: read-out: apparent Kd; compound concentrations:100 nM and 1000 nM (sheet 'Samples'); n = 1
GAK = tested on: GAK; design: species or system human, MV4-11 + K-562 + COLO205 + SK-N-BE2 + OVCAR-8; conditions: read-out: apparent Kd, n = 1
DYRK1A = tested on: DYRK1A; design: species or system human, MV4-11 + K-562 + COLO205 + SK-N-BE2 + OVCAR-8; conditions: read-out: apparent Kd; compound concentrations: 100 nM and 1000 nM (sheet 'Samples'), CATDS: 0.15601694862230001; n = 1
FLT4 = tested on: FLT4; design: species or system human, MV4-11 + K-562 + COLO205 + SK-N-BE2 + OVCAR-8; conditions: read-out: apparent Kd; compound concentrations:100 nM and 1000 nM (sheet 'Samples'); n = 1
GSK3A = tested on: GSK3A; design: species or system human, MV4-11 + K-562 + COLO205 + SK-N-BE2 + OVCAR-8; conditions: read-out: apparent Kd; compound concentrations:100 nM and 1000 nM (sheet 'Samples'); n = 1
GSK3B = tested on: GSK3B; design: species or system human, MV4-11 + K-562 + COLO205 + SK-N-BE2 + OVCAR-8; conditions: read-out: apparent Kd; compound concentrations:100 nM and 1000 nM (sheet 'Samples'); n = 1
[1] = compound concentrations:100 nM and 1000 nM (sheet 'Samples')

Chain of Q6ZSR9 (Q6ZSR9 whole entry, looked up): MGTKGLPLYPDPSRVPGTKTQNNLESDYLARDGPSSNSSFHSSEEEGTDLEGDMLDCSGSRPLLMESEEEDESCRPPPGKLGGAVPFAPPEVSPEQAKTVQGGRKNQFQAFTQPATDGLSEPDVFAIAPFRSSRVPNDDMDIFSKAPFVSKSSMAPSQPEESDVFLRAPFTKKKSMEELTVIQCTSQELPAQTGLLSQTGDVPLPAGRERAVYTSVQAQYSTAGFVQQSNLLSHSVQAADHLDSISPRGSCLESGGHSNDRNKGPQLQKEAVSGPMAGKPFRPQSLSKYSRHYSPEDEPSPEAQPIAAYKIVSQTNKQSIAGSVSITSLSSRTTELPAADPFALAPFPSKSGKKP

## CNc1cc(-c2ccc3c(N)n[nH]c3c2)nc(N)n1 [GSK2224810A]
AAK1; [1]
  potency estimated from few doses: 0.781 µM
BMP2K; [1]
  potency estimated from few doses: 1.04 µM
CLK1; [1]
  potency estimated from few doses: 0.314 µM
CLK4; [1]
  potency estimated from few doses: 0.154 µM
MELK
  potency estimated from few doses: 0.898 µM
MYLK3
  potency estimated from few doses: 0.457 µM
Q6ZSR9; [1]
  potency estimated from few doses: 0.687 µM
RET
  potency estimated from few doses: 1.07 µM

## Cc1n[nH]c2cc(Nc3ccnc(Nc4cccc(CN5CCOCC5)c4)n3)ccc12 [GW682569X]
AAK1; compound concentrations: 100 nM and 1000 nM (sheet 'Samples'), CATDS: 0.12351757147220301
  potency estimated from few doses: 0.729 µM
BMP2K; compound concentrations: 100 nM and 1000 nM (sheet 'Samples'), CATDS: 0.100079515212571
  potency estimated from few doses: 1.25 µM
Q6ZSR9; compound concentrations: 100 nM and 1000 nM (sheet 'Samples'), CATDS: 0.10935758268406801
  potency estimated from few doses: 0.981 µM

## O=C(O)C(F)(F)F.O=c1[nH]ccc2nc(N[C@@H]3CCNC3)nc(Nc3cc(Cl)cc(Cl)c3)c12 [GSK2188764A]
AAK1; [1]
  potency estimated from few doses: 0.114 µM
BMP2K; [1]
  potency estimated from few doses: 0.749 µM
CSNK2A1;CSNK2A3; [1]
  potency estimated from few doses: 0.239 µM
CSNK2A2; [1]
  potency estimated from few doses: 0.585 µM
MELK
  potency estimated from few doses: 0.765 µM
MYLK3
  potency estimated from few doses: 0.184 µM
NUAK1
  potency estimated from few doses: 0.0274 µM
PAK4
  potency estimated from few doses: 0.011 µM
PRKD2
  potency estimated from few doses: 1.3 µM
Q6ZSR9; [1]
  potency estimated from few doses: 0.151 µM
RET
  potency estimated from few doses: 1.35 µM

## CCCc1cc(N2CCCN(C)CC2)nc2sc3c(N)ncnc3c12 [BI00604564]
AAK1; compound concentrations: 100 nM and 1000 nM (sheet 'Samples'), CATDS: 0.13729874027545599
  potency estimated from few doses: 1.99 µM
GAK; compound concentrations: 100 nM and 1000 nM (sheet 'Samples'), CATDS: 0.27765104438225702
  potency estimated from few doses: 0.516 µM
Q6ZSR9; compound concentrations: 100 nM and 1000 nM (sheet 'Samples'), CATDS: 0.16382983501134099
  potency estimated from few doses: 1.31 µM

## CC(C)Nc1cc(-c2ccc3c(N)n[nH]c3c2)nc(N)n1 [GSK2221681A]
AAK1; [1]
  potency estimated from few doses: 0.149 µM
BMP2K; [1]
  potency estimated from few doses: 0.947 µM
CLK4; [1]
  potency estimated from few doses: 1.55 µM
MELK
  potency estimated from few doses: 1.13 µM
MYLK3
  potency estimated from few doses: 1.41 µM
Q6ZSR9; [1]
  potency estimated from few doses: 0.22 µM

## O=C1N=C(NCc2cccs2)O/C1=C\c1ccc2ncccc2c1 [RO4624208-000]
AAK1; compound concentrations: 100 nM and 1000 nM (sheet 'Samples'), CATDS: 0.10731748351682301
  potency estimated from few doses: 0.135 µM
BMP2K; compound concentrations: 100 nM and 1000 nM (sheet 'Samples'), CATDS: 4.6084247955460698E-2
  potency estimated from few doses: 1.92 µM
CLK1; compound concentrations: 100 nM and 1000 nM (sheet 'Samples'), CATDS: 0.227495449578137
  potency estimated from few doses: 0.0237 µM
CLK4; compound concentrations: 100 nM and 1000 nM (sheet 'Samples'), CATDS: 0.59916054369274396
  potency estimated from few doses: 0.00427 µM
CSNK2A1;CSNK2A3; compound concentrations: 100 nM and 1000 nM (sheet 'Samples'), CATDS: 6.2614032961525998E-2
  potency estimated from few doses: 0.629 µM
CSNK2A2; compound concentrations: 100 nM and 1000 nM (sheet 'Samples'), CATDS: 6.3902524713508005E-2
  potency estimated from few doses: 0.59 µM
DYRK1A
  potency estimated from few doses: 0.0538 µM
Q6ZSR9; compound concentrations: 100 nM and 1000 nM (sheet 'Samples'), CATDS: 0.11947964791327
  potency estimated from few doses: 0.103 µM

## CS(=O)(=O)CCn1c(=O)c(Oc2ccc(F)cc2F)cc2cnc(NC3CCOCC3)nc21 [RO5027956-000]
AAK1; [1]
  potency estimated from few doses: 0.968 µM
BMP2K; [1]
  potency estimated from few doses: 1.02 µM
CLK1; [1]
  potency estimated from few doses: 1.12 µM
CLK4; [1]
  potency estimated from few doses: 1.24 µM
CSNK2A1;CSNK2A3; [1]
  potency estimated from few doses: 1.1 µM
CSNK2A2; [1]
  potency estimated from few doses: 1.53 µM
FLT4
  potency estimated from few doses: 1.39 µM
GAK; [1]
  potency estimated from few doses: 0.422 µM
GSK3A
  potency estimated from few doses: 0.592 µM
GSK3B
  potency estimated from few doses: 0.601 µM
PAK4
  potency estimated from few doses: 1.27 µM
Q6ZSR9; [1]
  potency estimated from few doses: 0.932 µM
RET
  potency estimated from few doses: 0.823 µM

## Cc1ccccc1C1=C(c2cn(C)c3ccccc23)C(=O)NC1=O [RO0317612-000]
AAK1; compound concentrations: 100 nM and 1000 nM (sheet 'Samples'), CATDS: 0.12392874635964
  potency estimated from few doses: 1.65 µM
